From PubChem BioAssay
In the library only some 2.5% were active in any assay of this set; here they are far more common.
DRV1 agonist = agonists of human resolvin D1 receptor DRV1 (GPR32) | CHO-K1 GPR32 beta-arrestin PathHunter luminescence, 90 min; zero percent set by DMSO-only wells | activation, % at 76.9 µM | 48,000 tested, 2.5% active | AID 1346428;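 active means activation of at least 60% and not above a set upper limit, about 1 call in 100 departs from these limits; inconclusive means activation of 40% to 60%, or above that upper limit; inactive means activation under 40%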; further: 0% is about no effect
Target sequence (O75388 whole entry, looked up): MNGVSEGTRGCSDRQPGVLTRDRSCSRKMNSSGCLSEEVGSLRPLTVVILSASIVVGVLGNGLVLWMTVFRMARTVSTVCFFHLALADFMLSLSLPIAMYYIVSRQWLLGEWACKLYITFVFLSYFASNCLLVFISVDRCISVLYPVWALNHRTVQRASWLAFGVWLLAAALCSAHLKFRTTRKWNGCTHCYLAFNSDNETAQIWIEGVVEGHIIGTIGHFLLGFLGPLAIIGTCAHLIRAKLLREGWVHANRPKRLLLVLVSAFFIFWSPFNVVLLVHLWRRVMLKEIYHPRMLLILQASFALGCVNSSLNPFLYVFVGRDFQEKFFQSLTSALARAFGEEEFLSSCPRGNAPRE
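Readings come from a cell-based beta-arrestin complementation format: CHO-K1 GPR32 stable cells (2,500/well) treated 90 min with compounds, then beta-Gal substrate added for 1 h before chemiluminescence imaging.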
GALK inhibitor = GALK (human) enzyme inhibition | P51570 | recombinant GALK, Kinase-Glo ATP luminescence, 1 h | Potency, µM (highest dose often 57.5 µM), inactives show at the highest dose activity, negative = inhibition, actives largely listed as inhibitors | 44,000 tested, under 10 active | AID 1347072;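 further: plate controls were full GALK reaction for no effect and reaction lacking GALK for full effect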
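5 nM GALK with 35 µM ATP and 100 µM galactose in HEPES pH 8.0, MgCl2, NaCl, DTT, BSA; 1 h RT reaction, remaining ATP detected by Kinase-Glo Plus luminescence after 10 min; qHTS concentration series.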
PTAP-TSG101 blk = inhibitors of HIV-1 PTAP binding to human TSG101, validation. Fluorescence polarization, FITC-PTAP peptide/Tsg101, 20 min. Potency, µM (highest dose often 115 µM), hits mostly inhibitors. 44,000 tested, under 10 active. AID 1347069; further: potency means the concentration at half of the fitted maximal effect; 0% is about no effect
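Steps: Tsg101 binding domain (10 uM final) in HEPES pH 7.5/NaCl/Tween 20/EDTA/TCEP; add compound; add FITC-PTAP peptide (50 nM final); incubate 20 min r.t.; read polarization.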
B2AR arrestin ag = beta-arrestin recruitment by human beta2-adrenergic receptor ligands | AID 1347077 | HTLA Tango cells, beta-arrestin recruitment, luciferase luminescence, 18 h | Potency, µM (doses to about 46.1 µM), most hits filed as activators | 44,000 tested, under 10 active;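 further: potency means the concentration at half of the fitted maximal effect; 0% = DMSO and full agonism = EC100 isoproterenol or metaproterenol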
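Tango cell line, 1% FBS DMEM; cpd titration up to 46 microM; 18 hr, 37 degrees C, 5% CO2. Luciferin/ATP substrate mix added, 15 min RT, luminescence. %Activity, CRC fitting, curve-class categorization.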
Numbers without * were called inactive; i = inactive; ? = inconclusive; · = no result shown. Unless noted, the call rests on the fitted dose curve; in most records, active means well fitted curve in the direction sought with a large enough effect; inconclusive means small, poorly fitted or top-dose-only effect, or another doubt; inactive means no such curve, though single readings can be large; an effect the other way counts as inactive or inconclusive.

SMILES | DRV1 agonist | GALK inhibitor | PTAP-TSG101 blk | B2AR arrestin ag
CCN(c1cccc(C)c1)S(=O)(=O)c1nnc(NC(=O)c2cccs2)s1 | 61.8* | 2.1% | i | i
COc1cc(NS(=O)(=O)c2ccc3[nH]c4c(c3c2)CCCCCC4)cc(OC)c1 | 101.9* | -1.5% | i | i
O=C(O)[C@H](O)[C@@H](O)[C@H](O[C@@H]1O[C@H](CO)[C@H](O)[C@H](O)[C@H]1O)[C@H](O)CO | -3.0 | · | · | ·
CCCOc1cccc(C(=O)Nc2ccc(-c3nc4ccccc4o3)cc2)c1 | 107.7* | 0.0% | i | i
OCc1cnc(SCc2cccc(F)c2)n1Cc1ccc(F)cc1 | 88.6* | 1.8% | i | i
CCOc1ccccc1NC(=O)CSc1nc2ccccc2nc1Cc1ccc(C)cc1 | 70.5* | ? | i | i
CC(C)(Cc1c[nH]c2ccccc12)NCC(O)COc1ccccc1C#N (stereo not given) | 38.6 | · | · | ·
CSc1nc2c([nH]c3ccccc32)c(=O)n1-c1ccc(F)cc1 | ? | 1.9% | i | i
Cc1cc(NC(=O)c2ccco2)cc(-c2nc3ccccc3o2)c1O | 27.3 | 9.0% | i | i
COc1ccccc1-c1nnc(SCC(=O)c2ccc(Cl)cc2)n1-c1ccccc1 | 79.5* | 1.9% | i | i
COc1ccc(CCCc2nnc(SCC(=O)Nc3cccc(F)c3C)o2)cc1 | 65.7* | -15.9% | i | i
Cc1ccc(S(=O)(=O)CCC(=O)N2CCN(c3nc4c(C)c(C)ccc4s3)CC2)cc1 | 28.6 | -1.9% | i | i
CCC1CN(S(=O)(=O)c2cc(-c3cc(C)no3)ccc2C)c2cc(Cl)ccc2O1 (stereo not given) | -15.7 | 0.3% | i | i
Cc1ccc(Cn2c(CO)cnc2SCC(=O)Nc2cccc(F)c2)cc1 | 29.0 | -0.2% | i | i
CCOc1ccc(C2CC(=O)n3nc(-c4ccc(C)cc4)nc3S2)cc1OC (stereo not given) | 73.9* | 2.1% | i | i
CCCCCCCCCCCC[N+](C)(C)Cc1ccccc1 | -16.2 | · | · | ·
C=CCOc1cc(Cl)ccc1C(=O)NCCN(CC)CC | -14.8 | · | · | ·
CCOc1ccc(NC(=O)Nc2ccc3snnc3c2)cc1 | 86.9* | -2.9% | i | i
Cc1ccc(-c2nc3sc(CCNC(=O)c4ccco4)c(C)n3n2)cc1 | 64.9* | 0.2% | i | i
O=C(COc1ccc(Cl)cc1)NCCc1csc(-c2cccc(F)c2)n1 | 76.7* | 1.4% | i | i
O=S(=O)(Nc1cccc(F)c1)c1ccc2[nH]c3c(c2c1)CCCCC3 | 61.6* | -4.4% | i | i
CCCSS/C(CCO)=C(\C)N(C=O)Cc1cnc(C)nc1N | -39.7 | · | · | ·
O=C(CCOCCOCCOCCOCCC(=O)Nc1c(I)cc(I)c(C(=O)O)c1I)Nc1c(I)cc(I)c(C(=O)O)c1I | -14.5 | · | · | ·
O=c1cc2nc(-c3ccccc3F)nc(SCc3ccc(Br)cc3)n2[nH]1 | 107.9* | 2.0% | i | i
COc1ccc(-c2c3c(=O)n(C)c(=O)n(C)c3cn2-c2cccc(N)c2)cc1 | -17.6 | -9.8% | i | i
SMILES | DRV1 agonist | GALK inhibitor | PTAP-TSG101 blk | B2AR arrestin ag
Cc1cc(Cl)ccc1NC(=O)CSc1nc2c(c(=O)[nH]1)CCC2 | -16.2 | 1.8% | i | i
CCCCc1ccc(NS(=O)(=O)c2cc3c4c(c2)CC(=O)N4CCC3)cc1 | 104.6* | 3.2% | i | i
O=c1[nH]c(=O)n([C@H]2O[C@H](CO)[C@@H](O)[C@@H]2O)cc1/C=C\Br | -5.0 | · | · | ·
CCC(C)Nc1ncnc2c1cnn2-c1ccc(F)cc1 (stereo not given) | 65.1* | 2.4% | i | i
COc1ccc(-c2nc(SCC(=O)NC(C)CCc3ccccc3)n[nH]2)cc1 (stereo not given) | 17.3 | 1.0% | i | i
CCOC(=O)c1c(C)[nH]c(C)c1S(=O)(=O)N1CCC(C(=O)N2CCN(c3ccc(Cl)cc3)CC2)CC1 | -4.1 | 2.3% | i | i
COc1cccc(CNC(=O)Cn2nc(-c3ccc(C)cc3)ccc2=O)c1 | -10.9 | 0.9% | i | i
COc1ccc(CNC(=O)CCc2c(C)c3cc4c(C)coc4cc3oc2=O)cc1 | 68.0* | 6.8% | i | i
COc1ccccc1N1CCN(C(=O)c2oc3ccccc3c2N)CC1 | 70.9* | -3.5% | i | i
COc1ccc(-c2noc(CSc3nnc(C)n3-c3ccc(C)cc3)n2)cc1OC | 2.0 | -11.2% | i | i
O=C1CCCc2c(O)cccc21 | -3.2 | · | · | ·
CCOc1ccc(NC(=O)CC2Nc3cccc4cccc(c34)NC2=O)cc1 (stereo not given) | 83.1* | 2.5% | i | ?
Cc1ccc(Cn2c(CO)cnc2SCc2ccc(F)cc2)cc1 | 13.7 | 0.3% | i | i
Cc1c(Cl)ccc2sc(N3CCN(C(=O)c4ccco4)CC3)nc12 | 85.4* | 1.3% | i | i
CCOc1ccc(Sc2cc(C(=O)NC(C)CC)c3ccccc3n2)cc1 (stereo not given) | 3.6 | -1.5% | i | i
c1ccc(-n2ncc3c(NC4CCCC4)ncnc32)cc1 | 7.7 | -1.6% | i | i
Cc1ccccc1NC(=O)c1c(NC(=O)c2ccncc2)sc2c1CCC(C(C)(C)C)C2 (stereo not given) | 72.5* | 1.5% | i | i
Cc1nc(-c2ccc(F)cc2)sc1CCNC(=O)c1ccco1 | -2.8 | 3.3% | i | i
Cc1nn(C(=O)c2ccccc2)c(C)c1Sc1ccc(Cl)cc1 | 106.5* | -1.2% | i | i
CCN(c1cccc(C)c1)S(=O)(=O)c1ccc2[nH]cc(C(=O)NCCCOC)c(=O)c2c1 | 96.5* | 0.8% | i | i
Clc1cccc(-n2ncc3c(NC4CCCCCC4)ncnc32)c1 | ? | -0.5% | i | i
Fc1cccc(-n2ncc3c2ncn2nc(COc4ccc(Cl)cc4)nc32)c1 | 0.9 | 3.3% | i | i
COc1ccc(-c2noc(N3CCN(c4ccc(C)cc4)C(C)C3)n2)cc1OC (stereo not given) | 60.8* | -6.4% | i | i
Nc1nc(=O)n([C@@H]2O[C@H](CO)[C@@H](O)[C@@H]2F)cc1I | -10.4 | · | · | ·
Cc1cc(C)c(S(=O)(=O)NCCc2sc(-c3cccnc3)nc2C)c(C)c1 | 68.7* | 1.7% | i | i
Cc1c(-c2cccc(NC(=O)Nc3ccccc3)c2)nc2ncccn12 | 95.9* | -1.7% | i | i
CC(C)(C)C(=O)Nc1ccc(Cl)c(-c2nc3ccccc3[nH]2)c1 | 87.8* | 0.0% | i | i
